The whole screen tested about 39,000 compounds, of which about 3,300 (8.5%) were called active. Many of the other results were omitted from the sample, so actives are more common in it than they were.
tested on: HepG2; experiment: cytotoxicity call (relative viability < 0.9); settings: 10 µM

SMILES | cytotoxicity call
C[C@H](CO)N1C[C@H](C)[C@H](CN(C)S(=O)(=O)c2ccc(F)cc2)Oc2ccc(NC(=O)C3CC3)cc2CC1=O | inactive
Cn1nc(O)c(=O)[nH]c1=S | inactive
Cc1noc(C)c1S(=O)(=O)Nc1ccc2c(c1)CC(=O)N([C@H](C)CO)C[C@@H](C)[C@@H](CN(C)CC1CC1)O2 | inactive
O=C(c1ccccc1F)N1c2ccccc2Sc2ccccc21 | inactive
CCC(=O)OCC(=O)C1(OC(=O)CC)C(C)CC2C3CCC4=CC(=O)C=CC4(C)C3(F)C(O)CC21C (stereo not given) | inactive
COc1ccc(CCNC(=O)[C@@]2(Sc3ccc(C)cc3)CC(=O)N(Cc3cc(C(F)(F)F)cc(C(F)(F)F)c3)[C@@H]2c2ccc(CO)cc2I)cc1 | inactive
Cc1noc(C)c1S(=O)(=O)N(C)C[C@@H]1OCCCC[C@H](C)Oc2ccc(NS(C)(=O)=O)cc2C(=O)N([C@@H](C)CO)C[C@H]1C | inactive
C[C@H]1CN([C@@H](C)CO)C(=O)c2cc(NC(=O)Nc3ccc(F)cc3)ccc2O[C@@H]1CN(C)CC1CCCCC1 | active
CO[C@@H](CN(C)S(=O)(=O)c1cn(C)cn1)[C@H](C)CN(C(=O)Nc1ccc(C(F)(F)F)cc1)[C@@H](C)CO | inactive
O=Cc1ccc[nH]1 | inactive
C[C@@H]1CN([C@H](C)CO)C(=O)c2cc(NC(=O)CCC(F)(F)F)ccc2O[C@@H](C)CCCCO[C@H]1CN(C)Cc1ccncc1 | inactive
C[C@H]1CN([C@@H](C)CO)C(=O)c2cc(C#Cc3ccccc3)cnc2O[C@@H]1CN(C)C(=O)CCN1CCCCC1 | active
C[C@H](CO)N1C[C@H](C)[C@H](CN(C)CC2CCCCC2)OCCCC[C@H](C)Oc2ccc(NC(=O)Nc3cccc4ccccc34)cc2C1=O | active
O=C1CN(S(=O)(=O)Cc2ccccc2)C[C@@H]2[C@H](c3ccc(C#Cc4ccc(F)cc4)cc3)[C@@H](CO)N12 | inactive
C[C@@H]1CN([C@H](C)CO)C(=O)c2cc(NC(=O)NC3CCCCC3)ccc2O[C@@H](C)CCCCO[C@H]1CN(C)Cc1ccc(C(F)(F)F)cc1 | inactive
C[C@@H]1CN([C@H](C)CO)C(=O)c2cc(NC(=O)Nc3ccc(F)cc3)ccc2O[C@H]1CN(C)Cc1ccc(C(F)(F)F)cc1 | active
CO[C@H]1CN(C)C(=O)c2cc(NC(=O)CC(F)(F)F)ccc2OC[C@@H](C)N(S(=O)(=O)c2cn(C)cn2)C[C@@H]1C | inactive
COc1cc2c(Oc3ccc(NC(=O)C4(C(=O)Nc5ccc(F)cc5)CC4)cc3F)ccnc2cc1OCCCN1CCOCC1 | active
C[C@H](CO)N1C[C@H](C)[C@H](CN(C)S(=O)(=O)c2ccc(F)cc2)Oc2c(NC(=O)Nc3cccc4ccccc34)cccc2C1=O | inactive
C[C@@H]1CN([C@@H](C)CO)C(=O)c2cc(N(C)C)ccc2O[C@@H](C)CCCCO[C@@H]1CN(C)Cc1ccc(C(F)(F)F)cc1 | inactive

SMILES | cytotoxicity call
C[C@H]1CCCCO[C@H](CN(C)Cc2ccc(Cl)c(Cl)c2)[C@@H](C)CN([C@@H](C)CO)C(=O)c2cc(NC(=O)Nc3ccccc3)ccc2O1 | inactive
COc1ccccc1Nc1nc(-c2ccc(Cl)cc2)cs1 | inactive
O=C(Cc1ccc2c(c1)OCO2)N[C@@H]1CCNC[C@H]1O | inactive
C[C@@H]1CN([C@H](C)CO)C(=O)c2cc(NS(=O)(=O)c3cccs3)ccc2O[C@@H](C)CCCCO[C@@H]1CN(C)Cc1ccc(C(F)(F)F)cc1 | inactive
C[C@@H]1CN([C@@H](C)CO)S(=O)(=O)c2ccc(-c3cncnc3)cc2O[C@@H]1CN(C)C(=O)NC1CCCC1 | inactive
C[C@@H]1CCCCO[C@@H](CN(C)Cc2ccc(Cl)c(Cl)c2)[C@@H](C)CN([C@H](C)CO)C(=O)c2cc(NC(=O)NC3CCCCC3)ccc2O1 | inactive
C[C@@H]1CCCCO[C@H](CN(C)Cc2ccc(C(=O)O)cc2)[C@H](C)CN([C@H](C)CO)C(=O)c2cc(NC(=O)Nc3ccc4c(c3)OCO4)ccc2O1 | inactive
COc1ccc(NC(=O)Nc2cccc3c2O[C@H](CN(C)Cc2ccc(Oc4ccccc4)cc2)[C@H](C)CN([C@@H](C)CO)C3=O)cc1 | inactive
OCCC12CC3CC(CC(C3)C1)C2 | inactive
C[C@H]1CN([C@@H](C)CO)C(=O)c2cc(NC(=O)Nc3ccc(F)cc3)ccc2O[C@@H]1CN(C)S(=O)(=O)c1cn(C)cn1 | inactive
C[C@@H]1CN([C@H](C)CO)C(=O)Cc2cc(NS(=O)(=O)c3cccs3)ccc2O[C@H]1CN(C)Cc1ccc(Oc2ccccc2)cc1 | active
C[C@@H]1CN([C@H](C)CO)S(=O)(=O)c2ccc(C#Cc3ccncc3)cc2O[C@@H]1CN(C)C(=O)c1ccncc1 | active
COc1ccc(NC(=O)N(C)C[C@@H]2OCCCC[C@H](C)Oc3ccc(NS(=O)(=O)c4ccccc4)cc3C(=O)N([C@@H](C)CO)C[C@@H]2C)cc1 | inactive
C[C@@H]1CCCCO[C@@H](CN(C)Cc2ccc(Cl)c(Cl)c2)[C@H](C)CN([C@@H](C)CO)C(=O)c2cc(NC(=O)Nc3cccc4ccccc34)ccc2O1 | inactive
Cc1cc(=O)[n+]2cccc(O)c2[nH]1 | inactive
C[C@](N)(Cc1ccc(O)cc1)C(=O)O | inactive
NC(Cc1cc(I)c(Oc2cc(I)c(O)c(I)c2)c(I)c1)C(=O)[O-].[Na+] (stereo not given) | inactive
CCCNC(=O)C[C@H]1CC[C@@H]2[C@@H](COc3ccc(NS(=O)(=O)c4ccccc4C)cc3C(=O)N2C)O1 | inactive
COCC(=O)N1C[C@H](C)[C@H](OC)CN(C)C(=O)c2ccc(NC(=O)Nc3ccccc3)cc2OC[C@H]1C | inactive
c1ccc(Oc2nnc(-c3ccccc3)c3ccccc23)cc1 | inactive

SMILES | cytotoxicity call
C[C@H]1CN([C@@H](C)CO)C(=O)Cc2cc(NC(=O)Nc3ccc4c(c3)OCO4)ccc2O[C@H]1CN(C)Cc1ccc(C(F)(F)F)cc1 | active
COc1cc(C=CC(=O)O)cc(OC)c1O | inactive
Cc1ccc(S(=O)(=O)N(C)C[C@H]2Oc3c(NS(=O)(=O)c4cn(C)cn4)cccc3C(=O)N([C@H](C)CO)C[C@H]2C)cc1 | inactive
Cc1ccc(S(=O)(=O)N(C)C[C@H]2Oc3ccc(NS(=O)(=O)c4cn(C)cn4)cc3CC(=O)N([C@@H](C)CO)C[C@@H]2C)cc1 | inactive
O=C(O)Cn1nnnc1-c1ccc(F)cc1 | inactive
COc1ccc(NC(=O)Nc2ccc3c(c2)C(=O)N([C@H](C)CO)C[C@H](C)[C@@H](CN(C)Cc2ccc(C(F)(F)F)cc2)OCCCC[C@@H](C)O3)cc1 | inactive
O=C(C[C@@H]1CC[C@H]2[C@@H](COC[C@@H](O)CN2C(=O)c2ccccc2F)O1)N1CCN(c2ccccc2)CC1 | inactive
CCCN(C)C[C@@H]1Oc2cc(C#Cc3cccc(OC)c3)ccc2S(=O)(=O)N([C@H](C)CO)C[C@@H]1C | inactive
C[C@@H]1CN([C@@H](C)CO)C(=O)c2cccc(NC(=O)c3ccncc3)c2O[C@@H]1CN(C)Cc1ccc(-c2ccccc2)cc1 | inactive
C[C@@H]1CCCCO[C@H](CN(C)C(=O)C2CCCCC2)[C@@H](C)CN([C@@H](C)CO)C(=O)c2cc(NC(=O)Cc3ccccc3)ccc2O1 | inactive
Cc1ccc(S(=O)(=O)Nc2ccc3c(c2)C(=O)N([C@@H](C)CO)C[C@H](C)[C@@H](CN(C)C(=O)C2CCCCC2)OCCCC[C@@H](C)O3)cc1 | active
CC(C)NC(=O)N(C)C[C@H]1Oc2c(NC(=O)NC3CCCCC3)cccc2C(=O)N([C@H](C)CO)C[C@@H]1C | inactive
Cc1noc(C)c1NC(=O)N(C)C[C@@H]1OCCCC[C@H](C)Oc2ccc(NC(=O)Nc3cccc4ccccc34)cc2C(=O)N([C@@H](C)CO)C[C@H]1C | inactive
CCNC(=O)[C@@H]1CCCN1C(=O)[C@H](CCCNC(=N)N)NC(=O)[C@H](CC(C)C)NC(=O)[C@@H](COC(C)(C)C)NC(=O)[C@H](Cc1ccc(O)cc1)NC(=O)[C@H](CO)NC(=O)[C@H](Cc1c[nH]c2ccccc12)NC(=O)[C@H](Cc1cnc[nH]1)NC(=O)[C@H]1CCC(=O)N1 | inactive
C[C@@H]1CN([C@H](C)CO)C(=O)c2cc(NS(=O)(=O)c3ccccc3)ccc2O[C@@H]1CN(C)Cc1ccc(Oc2ccccc2)cc1 | active
C[C@@H]1CN([C@@H](C)CO)C(=O)Cc2cc(NC(=O)Nc3ccc(C(F)(F)F)cc3)ccc2O[C@@H]1CN(C)Cc1ccc(-c2ccccc2)cc1 | active
C[C@H]1CN([C@@H](C)CO)S(=O)(=O)c2ccc(C#CCN(C)C)cc2O[C@H]1CN(C)C(=O)c1ccccc1F | inactive
C[C@H]1CN([C@@H](C)CO)C(=O)Cc2cc(NC(=O)CCC(F)(F)F)ccc2O[C@H]1CN(C)Cc1ccc(C(F)(F)F)cc1 | inactive
COC(=O)C1C(O)CCC2CN3CCc4c([nH]c5ccccc45)C3CC21 (stereo not given) | inactive
